High-throughput results deposited in PubChem BioAssay by National Center for Advancing Translational Sciences (NCATS).
ALOX12 inhib – inhibitors of human 12-lipoxygenase (ALOX12); purified 12-hLO, xylenol orange hydroperoxide absorbance; Potency, µM (doses to about 57.1 µM), for inactives: top-dose activity change, negative = inhibition, most hits filed as inhibitors; 0.12% of 150,000 active; AID 1452; further: nearly all actives have a fitted effect of over 55% in size
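Xylenol orange chromogenic assay: hydroperoxide from 12hLO oxidises Fe(II), giving red-shifted Fe(III)-XO absorbance. Conditions: 150 nM enzyme, 40 uM arachidonic acid, 25 mM Hepes pH 7.0, 0.01% Triton X-100, 30 min, room temperature.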
p53ts 39C kill – cytotoxicity in p53ts cells at nonpermissive temperature | 1.5% of 130,000 active | Potency, µM (doses to about 46.1 µM), for inactives: at the top dose activity change, negative = cell killing, most hits filed as cytotoxic | H1299-p53A138V viability at 39C, ATP luminescence, 24 h; further: nearly all actives have a fitted effect of over 55% in size
p53ts 32C kill – kills p53ts cells at the permissive temperature; AID 924; H1299-p53A138V at 32C, ATP luminescence viability, 24 h; 0.93% of 130,000 active; Potency, µM (doses to about 46.1 µM), inactives show top-dose activity change, negative = cytotoxicity, usual class: cytotoxic;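 further: 0% = DMSO and -100% = full killing by reference compound; nearly all actives have a fitted effect of over 55% in size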
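ATP-content luminescence (ATPlite) read-out after 24 h compound exposure at 32C in H1299-p53A138V cells (600/well). Tested up to 46 uM. Normalized to DMSO (0%) and 100 uM tamoxifen (100% killing); Hill-fit AC50.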
HPGD inh – HPGD (human) dehydrogenase inhibition | P15428 | purified HPGD, NADH fluorescence kinetic, PGE2 substrate | Potency, µM, inactives show at the highest dose activity change, negative = inhibition, most hits filed as inhibitors | 4.3% of 150,000 active; active means well fitted inhibition curve with a large enough effect, not every such curve was filed as active; inconclusive means small, poorly fitted or top-dose-only effect, or another doubt; inactive means no such curve, though single readings can be large or run the other way
Target sequence (P15428 whole entry, looked up): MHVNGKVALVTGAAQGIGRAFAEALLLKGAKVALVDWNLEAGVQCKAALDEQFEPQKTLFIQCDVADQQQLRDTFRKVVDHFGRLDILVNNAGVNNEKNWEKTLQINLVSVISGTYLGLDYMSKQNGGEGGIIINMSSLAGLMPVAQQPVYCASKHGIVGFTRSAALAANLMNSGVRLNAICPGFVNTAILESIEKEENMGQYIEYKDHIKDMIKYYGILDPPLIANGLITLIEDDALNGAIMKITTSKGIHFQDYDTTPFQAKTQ
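20 nM HPGD preincubated 15 min at room temperature with compound in 50 mM Tris-HCl pH 8, 0.01% Tween 20. Started with 1 mM NAD+ and 30 uM prostaglandin E2; NADH fluorescence (360/450 nm) read 5 times over 30-s intervals, last minus first.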
An asterisk follows results filed as active; ? = inconclusive; . = not tested or not shown; [ ] = another dose, or the depositor's remark. The list is not random: actives were taken first. Their share in the collection is about 4.4%. Unless noted, the call rests on the fitted dose curve; in most records, active means well fitted curve in the direction sought with a large enough effect; inconclusive means small, poorly fitted or top-dose-only effect, or another doubt; inactive means no such curve, though single readings can be large; an effect the other way counts as inactive or inconclusive. Unless noted, on the % scale 0 is the no-effect control and ±100 the full control effect; potency means the concentration at half of the fitted maximal effect.

SMILES	ALOX12 inhib	p53ts 39C kill	p53ts 32C kill	HPGD inh
COc1cc2c(cc1OC)C(c1ccccc1)CN(C)CC2 (stereo not drawn)	.	.	.	-6%
Cc1c(C(=O)OCC(=O)c2ccc3c(c2)OCCO3)oc2ccccc12	-1%	11%	3%	-11%
CC(=O)NCCNC(=O)CCCn1c(=O)[nH]c2ccsc2c1=O	.	15%	-2%	.
COc1ccc(CC(=O)Nc2sc3c(c2C(=O)Nc2cccc(C)c2)CCCCC3)cc1	.	10µM*	-27%	.
CCN(c1ccccc1)S(=O)(=O)c1nnc(NC(=O)COc2ccc(OC)cc2)s1	.	-2%	3%	.
O=C(Nc1cc(C(=O)N2CCOCC2)ccc1N1CCCC1)c1cccs1	2%	12%	3%	-21%
CCC(=O)C1=C(c2ccc(F)cc2)N(C(=O)CC)n2cnnc2S1	.	66%	9%	.
Cc1ccc(NC(=O)c2ccc(C)c(S(=O)(=O)N3CCCCCC3)c2)cc1	.	-20%	3%	.
N#Cc1cc(-c2ccccc2)nn1-c1ccccc1	-14%	10%	5%	13µM*
Cc1cc(C)c(NC(=O)Cn2nnc3sc4c(c3c2=O)CCC(C(C)(C)C)C4)c(C)c1 (stereo not drawn)	.	13µM*	?	.
COc1ccc(N2CCN(CCCNC(=O)c3cc(Nc4ccccc4OC)nc4ccccc34)CC2)cc1	.	?	1%	.
CCc1c(-c2n[nH]c(=S)n2Cc2ccccc2)csc1C	?	.	.	16µM*
CCn1c(N)c(C(=O)NCc2ccco2)sc1=S	-14%	-17%	-15%	22µM*
Cc1nn(-c2ccc(S(=O)(=O)O)cc2)c(O)c1N=Nc1ccc(-c2ccc(N=Nc3ccc4c(S(=O)(=O)O)cc(S(=O)(=O)O)c(N)c4c3O)c(O)c2)cc1O.[Cu].[Cu]	-21%[11.4 µM]	2%[9.22 µM]	-8%[9.22 µM]	0.79µM*
CCc1nnc2c3ccccc3nc(Nc3ccccc3OC)n12	.	8%	-5%	.
O=C(CSc1nnc(-c2ccccc2Br)o1)N1CCN(C(=O)c2ccco2)CC1	3%	-1%	-7%	28µM*
COc1ccc(Cn2ccnc2SCC(=O)Nc2nc3ccccc3s2)cc1	.	-23%	-5%	.
N=c1cc(C2(O)CCCCC2)n2c(nc3ccccc32)s1	0%	1.3µM*	1µM*	-15%
O=C(N[C@@]1(C(=O)O)C[C@@H]1c1ccccc1)c1ccccc1	3%[11.4 µM]	-22%[9.22 µM]	-3%[9.22 µM]	-2%
CCOC(=O)c1c(NC(=O)CSc2nnc(-c3ccccc3)o2)sc(C(C)=O)c1C	-2%	.	.	18µM*
COc1ccc(CNC(=O)c2cnc3sc(N4CCCCCC4)nn3c2=O)cc1	.	-2%	2%	.
CSC1CCCCC1(O)CSc1nc2c(cc1C#N)CCCC2 (stereo not drawn)	-14%	6%	10%	7.9µM*
CCCn1c(=O)n(-c2cc(Cl)c(OC)cc2OC)c(=O)c2c3c(sc21)CN(C(C)=O)CC3	.	-17%	3%	.
O=C(c1ccc2nc(N3CCOCC3)sc2c1)N1CCCC1	-4%	5%	-1%	14µM*
CC(=O)NCCNc1nc(-c2ccc3c(c2)OCO3)nc2ccccc12	.	-6%	-7%	.
SMILES	ALOX12 inhib	p53ts 39C kill	p53ts 32C kill	HPGD inh
Cc1ccc(S(=O)(=O)NCCNC(=O)c2nonc2N)cc1	2%	.	.	-12%
C=CCn1c2ccccc2c2nnc(SCCCn3c(=O)[nH]c4ccccc43)nc21	0%	?	?	14µM*
CCOc1cc(CNCCSc2nnnn2C)ccc1OCc1ccc(Cl)cc1Cl	.	13µM*	35µM*	.
CCN(CC)c1ccc(NC(=O)c2ccccc2)cc1S(=O)(=O)Nc1ccccc1OC	-5%	.	.	1.8µM*
COCCCNC(=O)/C=C/c1ccc(Cl)cc1	-1%	.	.	-21%
Cn1c(-c2ccc(Br)o2)nc2ccccc21	4%	10µM*	7.9µM*	-11%
CCCOC(=S)NC(=O)c1sc2ccccc2c1Cl	-3%	.	.	20µM*
COc1ccc(OCc2nc3ccccc3n2C(C)c2ccccc2)cc1 (stereo not drawn)	.	?	21%	.
CCOc1ccccc1C(=O)NCc1ccc2c(c1)OCO2	-5%	3%	6%	4µM*
CCCc1cc(=O)[nH]c(SCc2ccccc2Cl)n1	-6%	.	.	14µM*
CCCCOCCCNC(=O)c1ccc2c(c1)OCO2	-14%	10%	0%	25µM*
COC(=O)C1=C(C(=O)OC)[C@@H]2N(C)c3ccc(OC)cc3[C@@]23C[C@@H](C(=O)OC)N(S(=O)(=O)c2c(C)noc2C)C3=N1	-7%[11.4 µM]	.	.	-5%
COc1ccccc1CNC(=O)CSc1ccc(C)cc1	-6%	.	.	14µM*
CCN(CC)c1ccc(/C=N/Nc2ccc(C)cc2)c(O)c1	-11%	22%	31%	32µM*
CC1CCCCN1C(=O)CSc1nc2ccccc2nc1Cc1ccc(Cl)cc1 (stereo not drawn)	.	13%	10%	.
CCCOC(=O)c1ccc(Nc2nc3ccccc3nc2-n2nc(C)cc2C)cc1	.	-7%	3%	.
COc1ccccc1-c1nnc(NC(=O)c2ccc(S(=O)(=O)N(C)Cc3ccccc3)cc2)o1	8%	13µM*	-2%	?
S=C(Nc1ccc(Oc2ccccc2)cc1)NC1CCCC1	14µM*	.	.	-6%
CCCCc1nc2c(c3c1C[C@H](C)OC3)CN(C(=O)NCCCC(=O)OCC)CC2	-1%[11.4 µM]	.	.	-5%
Cc1nnc(Sc2nc(Sc3nnc(C)s3)nc(N3CCN(C)CC3)n2)s1	.	4µM*	20µM*	.
CCOc1ccccc1CNC(=O)c1ccc2nc(N3CCC(C)CC3)sc2c1	.	-20%	1%	.
COC(=O)[C@@]1(Cc2ccccc2)[C@H]2c3cc(C(=O)N4CCCC4)n(CCN4CNCC4=O)c3C[C@H]2CN1C(=O)c1ccccc1	2%	4%	7%	-1%
S=C(NN=C1C2CC3CC(C2)CC1C3)Nc1ccccc1	-5%	.	.	-27%
CCCCS(=O)(=O)N1CCc2nc(-c3ccc(OC)cc3C)c3c(c2C1)CO[C@@H](c1ccccc1)C3	3%[11.4 µM]	.	.	-5%
Cc1nnc(SCC(=O)NCc2cccc(F)c2)c2nn(-c3ccccc3)c(C)c12	.	5%	19%	.
SMILES	ALOX12 inhib	p53ts 39C kill	p53ts 32C kill	HPGD inh
Cc1ccc(NC2=Nc3ccccc3CC2)cc1	-9%	.	.	32µM*
O=C(Cn1c(=O)n(Cc2nc(-c3ccccc3)no2)c(=O)c2cc3c(cc21)OCO3)Nc1ccc(Cl)cc1	.	-4%	3%	.
Cn1c(SCC(=O)Nc2ccc3nc(SCC(=O)N4CCCC4)sc3c2)nnc1-c1ccccc1	-11%	.	.	4µM*
S=c1[nH]nc(-c2cc(-c3ccco3)[nH]n2)n1-c1ccccc1	-2%	.	.	20µM*
COc1ccc(-n2c(/C=C/c3ccccc3F)nc3cc(OC)c(OC)cc3c2=O)cc1Cl	.	-12%	-6%	.
COc1ccccc1Nc1ccc(C(=O)NC2CCCCC2)cn1	-3%	-17%	-27%	16µM*
COc1ccc(-c2nc(N)c3ncn([C@H]4O[C@@H](CO)[C@@H](O)[C@@H]4O)c3n2)cc1	1%[11.4 µM]	1%[9.22 µM]	8%[9.22 µM]	-4%
O=C(CSc1nc2ccccc2c(=O)[nH]1)c1ccc(O)c(O)c1	-29%	-12%	6%	16µM*
